Data: PubChem BioAssay (EPA / NIEHS)
Where “and” joins values, the source holds several entries; their conditions need not be identical. Equal values may be shown once. Records with an inconclusive call do not appear. Some structures have more than one record in an assay (separate samples or runs), and their calls can disagree. Calls of active or inactive are those of the source. Rule for the calls, unless noted: active = hit-call score of the fitted dose curve at least 0.9, where 1 is the maximum; inactive = score below 0.9.

Tests used:
[1] = biological target: Estrogen-related receptor gamma (Homo sapiens) (UniProt P62508); test: ATG_ERRg_TRANS: Attagene TRANS-FACTORIAL HepG2 Assay for human Estrogen-Related Receptor gamma (ERRg) (AID 2282977; active = hit-call score of the fitted dose curve at least 0.9, where 1 is the maximum;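 note: hits increase reporter signal over DMSO so potencies reflect activators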); conditions: HepG2 Attagene TRANS reporter, ERRg transactivation
In short: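 Exogenous NR-Gal4 chimera activity was assessed in HepG2 cells bearing transfected GAL4-UAS reporters. After 24 h dosing, total RNA underwent RT-PCR, fluorescent primer extension and HpaI digestion before capillary electrophoresis, with gain of signal scored against DMSO.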

[2] = biological target: Glucocorticoid receptor (Homo sapiens) (UniProt P04150); test: ATG_GR_TRANS: Attagene TRANS-FACTORIAL HepG2 Assay for human Glucocorticoid Receptor (GR) (AID 2282978; active = hit-call score of the fitted dose curve at least 0.9, where 1 is the maximum;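 note: activators score as hits since higher reporter transcript over DMSO is fitted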); conditions: HepG2 Attagene TRANS GR reporter, mRNA transcription
In short: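 HepG2 cells transiently transfected with multiplexed reporter units in which chimeric NR-GAL4 proteins drive GAL4-UAS reporters; 24 h compound exposure. Reporter mRNA measured by RT-PCR, 6-FAM labelling, HpaI digestion and capillary electrophoresis; gain-of-signal fitted versus DMSO.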

[3] = biological target: Bile acid receptor (Homo sapiens) (UniProt Q96RI1); test: ATG_FXR_TRANS: Attagene TRANS-FACTORIAL HepG2 Assay for Farnesoid X Receptor (FXR) (AID 2282979; active = hit-call score of the fitted dose curve at least 0.9, where 1 is the maximum;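 note: hits raise reporter mRNA above DMSO so AC50 marks FXR activation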); conditions: HepG2 Attagene TRANS FXR-GAL4 reporter transcription
In short: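 HepG2 cells were transiently transfected with GAL4-UAS reporters driven by chimeric NR-Gal4 proteins and dosed for 24 h. Reporter mRNA was quantified by RT-PCR, fluorescent labelling, HpaI digestion and capillary electrophoresis, with gain of signal scored versus DMSO.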

[4] = biological target: Oxysterols receptor LXR-beta (Homo sapiens) (UniProt P55055); test: ATG_LXRb_TRANS: Attagene TRANS-FACTORIAL HepG2 Assay for human Liver X Receptor beta (LXRb) (AID 2282981; active = hit-call score of the fitted dose curve at least 0.9, where 1 is the maximum); conditions: HepG2 Attagene TRANS GAL4-LXRb reporter, mRNA
In short: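 After 24 h of chemical treatment, transfected HepG2 cells yield total RNA; reporter cDNA is PCR-amplified, FAM-labelled, HpaI-cut and run on capillary electrophoresis. Signal reflects chimeric LXRb-Gal4 activity on GAL4-UAS reporters.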

[5] = biological target: Hepatocyte nuclear factor 4-alpha (Homo sapiens) (UniProt P41235); test: ATG_HNF4a_TRANS: Attagene TRANS-FACTORIAL HepG2 Assay for human Hepatocyte Nuclear Factor 4 alpha (HNF4a) (AID 2282982; active = hit-call score of the fitted dose curve at least 0.9, where 1 is the maximum); conditions: HepG2 HNF4a transactivation reporter, mRNA readout
In short: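 Multiplexed reporter assay: transfected HepG2, 24 h exposure, total RNA → oligo(dT) RT → PCR → 6-FAM extension → HpaI digest → CE fluorescence. DMSO = negative control.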

[6] = ATG_M_32_TRANS: Attagene TRANS-FACTORIAL HepG2 Assay for M32 Transcription Factor (Internal Marker) (AID 2282984; active = hit-call score of the fitted dose curve at least 0.9, where 1 is the maximum;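 note: transcript level of a background control reporter unit measured by RT-PCR and capillary electrophoresis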); conditions: HepG2 Attagene TRANS M32 internal marker reporter
In short: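 Cell-based TRANS-format assay in HepG2: exogenous chimeric GAL4 reporter units transiently expressed, compounds applied 24 h. Reporter mRNA detected by RT-PCR plus capillary electrophoresis; this readout is an internal background marker.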

[7] = biological target: Transcriptional activator Myb (Homo sapiens) (UniProt P10242); test: ATG_Myb_CIS: Attagene CIS-FACTORIAL HepG2 Assay for human Myeloblastosis (Myb) Proto-Oncogene Transcription Factor (AID 2282986); conditions: HepG2 Attagene CIS-FACTORIAL Myb reporter transcription; actives raise or lower the signal
In short: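 HepG2 cells were transiently transfected with cis-regulated multiple reporter transcription units reflecting endogenous Myb activity, then exposed to compound for 24 hours. Reporter mRNA was measured by RT-PCR with capillary electrophoresis; bidirectional fitting versus DMSO baseline.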

[8] = biological target: Nuclear respiratory factor 1 (Homo sapiens) (UniProt Q16656); test: ATG_NRF1_CIS: Attagene CIS-FACTORIAL HepG2 Assay for human Nuclear Respiratory Factor 1 (NRF1) Orphan Gene (AID 2282987); conditions: HepG2 NRF1 cis-element reporter, Attagene multiplex; actives raise or lower the signal
In short: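 HepG2 cells transiently transfected with multiple reporter transcription units under cis-regulatory promoter control, so endogenous transcription-factor activity is read. After 24 h compound exposure, reporter mRNA quantified by RT-PCR, fluorescent labelling, HpaI digestion and capillary electrophoresis; bidirectional fitting versus DMSO.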

[9] = biological target: Myc proto-oncogene protein (Homo sapiens) (UniProt P01106); test: ATG_Myc_CIS: Attagene CIS-FACTORIAL HepG2 Assay for human Myelocytomatosis (Myc) Proto-Oncogene Transcription Factor (AID 2282990); conditions: HepG2, Attagene cis-reporter transcription factor activity; actives raise or lower the signal
In short: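 After 24 h chemical treatment of HepG2 cells carrying multiplexed cis-regulated reporter constructs, reporter transcripts quantified by RT-PCR and capillary electrophoresis of fluorescent fragments. Gain or loss fitted against DMSO baseline.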

[10] = ATG_NF_kB_CIS: Attagene CIS-FACTORIAL HepG2 Assay for human Nuclear Factor Kappa B (NF-kB) (AID 2282991); conditions: HepG2 Attagene cis-factorial NF-kB reporter mRNA; actives raise or lower the signal
In short: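 HepG2 cells transiently transfected with multiplexed cis-element reporter units measuring endogenous transcription factor activity; reporter mRNA read 24 h after dosing by RT-PCR, fluorescent labelling, HpaI digestion and capillary electrophoresis. Bidirectional fit against DMSO baseline.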

[11] = ATG_NRF2_ARE_CIS: Attagene CIS-FACTORIAL HepG2 Assay for human Nuclear Factor Erythroid 2 Related Factor 2 (NFR2) response to Antioxidant Response Elements (ARE) (AID 2282992); conditions: HepG2 Attagene ARE/NRF2 reporter, transcription factor activity; actives raise or lower the signal
In short: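 Endogenous transcription factor activity read out as reporter transcript levels (RT-PCR plus capillary electrophoresis, fluorescence) in transiently transfected HepG2 cells. Measured at 24 h after dosing; gain or loss of signal fitted versus DMSO.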

[12] = ATG_Oct_MLP_CIS: Attagene CIS-FACTORIAL HepG2 Assay for human Octamer-Binding Transcription Factor (Oct) (AID 2282993); conditions: HepG2 Attagene cis-factorial Oct reporter, mRNA; actives raise or lower the signal
In short: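 Cells of the HepG2 line express promoter-controlled reporter sequences whose mRNA levels, after 24 h treatment, are measured by RT-PCR and capillary electrophoresis. Increases and decreases are scored relative to DMSO.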

[13] = biological target: Cellular tumor antigen p53 (Homo sapiens) (UniProt P04637); test: ATG_p53_CIS: Attagene CIS-FACTORIAL HepG2 Assay for human p53 Transcription Factor (AID 2282994); conditions: HepG2 p53 cis-element reporter, Attagene mRNA; actives raise or lower the signal
In short: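 Endogenous p53 activity read in transiently transfected HepG2 from a cis-element-driven reporter transcript after 24 h exposure. RNA reverse-transcribed, PCR-amplified, fluorescently labelled and sized by capillary electrophoresis; gain or loss fitted against DMSO baseline.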

[14] = BSK_3C_TissueFactor: BioMAP Diversity Plus: 3C Assay for Tissue Factor Biomarker Activity (AID 2282997); conditions: BioMAP 3C HUVEC, tissue factor biomarker readout; actives raise or lower the signal
In short: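 Tissue Factor measured by ELISA, 24 h after treatment of primary HUVEC in the BioMAP 3C setting.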

[15] = BSK_3C_uPAR: BioMAP Diversity Plus: 3C Assay for Urokinase-type plasminogen activator receptor (uPAR) Biomarker Activity (AID 2282998); conditions: BioMAP 3C HUVEC, uPAR biomarker ELISA; actives raise or lower the signal
In short: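 Endothelial primary cells of human umbilical vein origin received test chemical; 24 h later uPAR was assayed by ELISA. Fitting was bidirectional, DMSO as negative control.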

[16] = BSK_3C_VCAM1: BioMAP Diversity Plus: 3C Assay for Vascular cell adhesion molecule 1 (VCAM1) Biomarker Activity (AID 2282999); conditions: BioMAP 3C HUVEC, VCAM1 ELISA, cytokine-stimulated; actives raise or lower the signal
In short: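 Activity fitted in both directions relative to DMSO, with ELISA measurement of the surface marker on primary HUVEC (3C) at 24 h post-treatment; parallel SRB staining (0.1% SRB, TCA-fixed, 560 nm) flagged overt cytotoxicity.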

[17] = BSK_4H_Eotaxin3: BioMAP Diversity Plus: 4H Assay for Eotaxin 3 Biomarker Activity (AID 2283000); conditions: primary human endothelial cells (HUVEC); actives raise or lower the signal
In short: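 Eotaxin-3 (CCL26) levels were measured by ELISA in HUVEC primary cultures 24 h post-dosing. Gain or loss of signal was fitted in both directions, with DMSO serving as baseline and negative control.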

[18] = ATG_M_06_TRANS: Attagene TRANS-FACTORIAL HepG2 Assay for M06 Transcription Factor (Internal Marker) (AID 2282983; active = hit-call score of the fitted dose curve at least 0.9, where 1 is the maximum); conditions: HepG2 Attagene TRANS M06 internal marker reporter
In short: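 mRNA levels of a reporter transcript, quantified as FAM fluorescence on capillary electrophoresis, served as readout. HepG2 cells expressing exogenous GAL4-chimera reporter constructs were exposed for 24 h. Gain of signal over DMSO was evaluated.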

[19] = biological target: Nuclear receptor subfamily 4 group A member 2 (Homo sapiens) (UniProt P43354); test: ATG_NURR1_TRANS: Attagene TRANS-FACTORIAL HepG2 Assay for human Nuclear Receptor Related Protein 1 (NURR1) (AID 2282985; active = hit-call score of the fitted dose curve at least 0.9, where 1 is the maximum); conditions: HepG2 Attagene TRANS reporter, mRNA readout
In short: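 Measures transcriptional activation by an exogenous NR-Gal4 chimera in transfected HepG2 liver cells. After 24 h, reporter RNA is reverse-transcribed, amplified and resolved by capillary electrophoresis; DMSO defines baseline.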

[20] = ATG_NFI_CIS: Attagene CIS-FACTORIAL HepG2 Assay for human Nuclear Factor I (NFI) (AID 2282989); conditions: HepG2 cis-regulatory reporter, NFI response element transcription; actives raise or lower the signal
In short: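 After transient transfection of HepG2 with cis-promoter reporter constructs and 24 h dosing, RNA is reverse-transcribed, amplified, 6-FAM end-labelled and HpaI-digested before capillary analysis. Bidirectional curve fitting against DMSO.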

Measured: AC50

Chain of Bile acid receptor (Homo sapiens) (Q96RI1 whole entry, looked up, the tested form may be a part): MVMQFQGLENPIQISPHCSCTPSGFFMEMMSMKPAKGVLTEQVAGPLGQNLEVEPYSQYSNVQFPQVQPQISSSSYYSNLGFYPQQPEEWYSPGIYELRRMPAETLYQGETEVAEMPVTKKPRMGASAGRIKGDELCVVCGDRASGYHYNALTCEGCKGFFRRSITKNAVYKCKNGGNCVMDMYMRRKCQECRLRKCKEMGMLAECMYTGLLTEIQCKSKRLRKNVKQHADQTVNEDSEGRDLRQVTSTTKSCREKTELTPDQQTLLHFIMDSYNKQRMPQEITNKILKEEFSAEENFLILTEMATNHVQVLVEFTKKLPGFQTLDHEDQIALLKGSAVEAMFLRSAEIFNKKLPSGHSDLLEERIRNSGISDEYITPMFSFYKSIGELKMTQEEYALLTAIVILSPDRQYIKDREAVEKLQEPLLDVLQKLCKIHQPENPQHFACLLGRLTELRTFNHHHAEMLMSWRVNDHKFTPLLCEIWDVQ
Chain of Glucocorticoid receptor (Homo sapiens) (P04150 whole entry, looked up, the tested form may be a part): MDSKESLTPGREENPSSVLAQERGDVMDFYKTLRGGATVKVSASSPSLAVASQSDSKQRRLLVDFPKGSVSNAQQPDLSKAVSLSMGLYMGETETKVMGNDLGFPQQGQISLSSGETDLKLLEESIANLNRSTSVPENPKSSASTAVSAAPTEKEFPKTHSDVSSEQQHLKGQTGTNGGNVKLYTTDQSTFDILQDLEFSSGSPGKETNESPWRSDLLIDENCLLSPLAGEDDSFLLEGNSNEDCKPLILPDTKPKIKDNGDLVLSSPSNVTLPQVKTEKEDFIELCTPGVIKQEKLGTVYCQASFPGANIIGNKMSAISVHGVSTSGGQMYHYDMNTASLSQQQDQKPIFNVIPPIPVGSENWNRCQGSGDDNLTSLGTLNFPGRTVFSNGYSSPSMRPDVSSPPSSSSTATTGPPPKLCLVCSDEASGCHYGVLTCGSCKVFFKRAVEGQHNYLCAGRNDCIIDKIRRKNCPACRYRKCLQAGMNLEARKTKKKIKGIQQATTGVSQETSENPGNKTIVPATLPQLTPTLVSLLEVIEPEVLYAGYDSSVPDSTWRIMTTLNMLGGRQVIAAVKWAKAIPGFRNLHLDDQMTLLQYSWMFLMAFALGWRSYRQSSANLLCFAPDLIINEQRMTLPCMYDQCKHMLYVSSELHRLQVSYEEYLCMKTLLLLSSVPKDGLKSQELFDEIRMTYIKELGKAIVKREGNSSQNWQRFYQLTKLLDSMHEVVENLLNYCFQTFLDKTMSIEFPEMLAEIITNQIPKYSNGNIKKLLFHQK
Chain of Cellular tumor antigen p53 (Homo sapiens) (P04637 whole entry, looked up): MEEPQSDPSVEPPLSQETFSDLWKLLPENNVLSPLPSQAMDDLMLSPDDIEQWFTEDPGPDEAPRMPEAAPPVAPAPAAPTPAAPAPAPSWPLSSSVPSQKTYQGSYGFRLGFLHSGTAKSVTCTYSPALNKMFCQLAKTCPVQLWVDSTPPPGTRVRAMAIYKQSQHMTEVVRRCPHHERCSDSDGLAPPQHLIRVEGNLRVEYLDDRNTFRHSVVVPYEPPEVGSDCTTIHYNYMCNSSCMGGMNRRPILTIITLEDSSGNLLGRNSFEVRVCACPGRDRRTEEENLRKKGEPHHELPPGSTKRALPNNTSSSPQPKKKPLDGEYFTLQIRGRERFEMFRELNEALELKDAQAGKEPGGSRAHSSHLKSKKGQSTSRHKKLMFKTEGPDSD
Chain of Nuclear respiratory factor 1 (Homo sapiens) (Q16656 whole entry, looked up): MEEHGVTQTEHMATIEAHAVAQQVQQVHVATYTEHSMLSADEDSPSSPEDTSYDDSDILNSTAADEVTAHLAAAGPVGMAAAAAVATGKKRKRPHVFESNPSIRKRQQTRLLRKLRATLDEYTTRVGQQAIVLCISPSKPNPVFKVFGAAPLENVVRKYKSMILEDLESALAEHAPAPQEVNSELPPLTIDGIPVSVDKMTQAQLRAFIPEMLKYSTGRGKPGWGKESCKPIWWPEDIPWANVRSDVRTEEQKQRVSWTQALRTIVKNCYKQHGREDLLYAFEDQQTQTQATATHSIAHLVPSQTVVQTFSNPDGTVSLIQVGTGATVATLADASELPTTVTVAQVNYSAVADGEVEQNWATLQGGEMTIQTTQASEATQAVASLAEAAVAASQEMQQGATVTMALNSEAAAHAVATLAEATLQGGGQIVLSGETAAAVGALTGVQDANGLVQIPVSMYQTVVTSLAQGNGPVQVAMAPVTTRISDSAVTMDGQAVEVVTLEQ
Chain of Myc proto-oncogene protein (Homo sapiens) (P01106 whole entry, looked up, the tested form may be a part): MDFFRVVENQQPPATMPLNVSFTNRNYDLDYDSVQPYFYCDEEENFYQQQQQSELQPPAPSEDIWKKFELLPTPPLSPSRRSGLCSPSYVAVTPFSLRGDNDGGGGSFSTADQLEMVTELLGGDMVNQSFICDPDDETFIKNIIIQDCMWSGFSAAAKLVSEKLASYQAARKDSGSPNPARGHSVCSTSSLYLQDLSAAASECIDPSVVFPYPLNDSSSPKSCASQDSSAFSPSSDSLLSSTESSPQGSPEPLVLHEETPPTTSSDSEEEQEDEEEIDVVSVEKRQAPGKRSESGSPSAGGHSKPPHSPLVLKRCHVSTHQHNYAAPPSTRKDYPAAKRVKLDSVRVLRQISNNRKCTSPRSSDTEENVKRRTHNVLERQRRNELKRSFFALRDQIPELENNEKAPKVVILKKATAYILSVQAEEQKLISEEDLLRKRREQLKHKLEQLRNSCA
Chain of Estrogen-related receptor gamma (Homo sapiens) (P62508 whole entry, looked up, the tested form may be a part): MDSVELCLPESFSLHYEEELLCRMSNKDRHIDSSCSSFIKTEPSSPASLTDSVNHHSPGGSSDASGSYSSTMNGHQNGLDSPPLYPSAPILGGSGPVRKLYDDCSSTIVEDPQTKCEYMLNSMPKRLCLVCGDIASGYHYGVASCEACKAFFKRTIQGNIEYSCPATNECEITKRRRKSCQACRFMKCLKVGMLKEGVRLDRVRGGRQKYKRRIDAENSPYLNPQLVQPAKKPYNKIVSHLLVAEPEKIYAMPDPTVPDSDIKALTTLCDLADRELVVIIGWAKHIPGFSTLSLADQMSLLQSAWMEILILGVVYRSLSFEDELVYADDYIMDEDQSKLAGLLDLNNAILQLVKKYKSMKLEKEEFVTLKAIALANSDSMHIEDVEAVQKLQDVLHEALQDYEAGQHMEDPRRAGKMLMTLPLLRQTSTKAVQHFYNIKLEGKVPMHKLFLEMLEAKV
Chain of Transcriptional activator Myb (Homo sapiens) (P10242 whole entry, looked up): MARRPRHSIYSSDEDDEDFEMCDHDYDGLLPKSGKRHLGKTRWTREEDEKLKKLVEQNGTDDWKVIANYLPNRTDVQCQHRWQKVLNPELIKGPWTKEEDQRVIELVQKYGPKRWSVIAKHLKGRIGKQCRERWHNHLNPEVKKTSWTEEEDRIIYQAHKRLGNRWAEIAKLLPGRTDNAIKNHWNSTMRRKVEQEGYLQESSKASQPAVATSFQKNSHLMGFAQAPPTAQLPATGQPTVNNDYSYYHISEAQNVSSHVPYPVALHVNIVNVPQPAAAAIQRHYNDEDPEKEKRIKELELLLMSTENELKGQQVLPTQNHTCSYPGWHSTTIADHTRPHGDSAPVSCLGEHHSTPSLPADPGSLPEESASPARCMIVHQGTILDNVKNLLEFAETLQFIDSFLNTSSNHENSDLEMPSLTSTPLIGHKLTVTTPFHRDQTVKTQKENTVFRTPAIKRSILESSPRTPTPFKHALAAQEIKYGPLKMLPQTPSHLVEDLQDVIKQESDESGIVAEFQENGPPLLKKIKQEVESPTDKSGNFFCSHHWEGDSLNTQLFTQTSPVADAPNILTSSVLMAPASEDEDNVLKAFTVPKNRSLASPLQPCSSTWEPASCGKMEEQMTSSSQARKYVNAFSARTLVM
Chain of Oxysterols receptor LXR-beta (Homo sapiens) (P55055 whole entry, looked up, the tested form may be a part): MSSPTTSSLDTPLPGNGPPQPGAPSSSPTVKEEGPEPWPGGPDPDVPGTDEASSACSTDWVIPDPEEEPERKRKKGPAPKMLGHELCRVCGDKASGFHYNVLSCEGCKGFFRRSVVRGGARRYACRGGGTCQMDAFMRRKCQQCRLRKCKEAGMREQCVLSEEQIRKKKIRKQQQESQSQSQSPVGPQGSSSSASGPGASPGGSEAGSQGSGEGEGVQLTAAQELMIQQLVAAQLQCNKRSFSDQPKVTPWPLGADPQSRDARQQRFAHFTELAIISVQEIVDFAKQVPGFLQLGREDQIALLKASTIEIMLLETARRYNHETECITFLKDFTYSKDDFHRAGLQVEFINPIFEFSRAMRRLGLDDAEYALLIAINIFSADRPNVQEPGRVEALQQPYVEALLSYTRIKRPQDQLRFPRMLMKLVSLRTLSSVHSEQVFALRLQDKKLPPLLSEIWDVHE
Chain of Hepatocyte nuclear factor 4-alpha (Homo sapiens) (P41235 whole entry, looked up): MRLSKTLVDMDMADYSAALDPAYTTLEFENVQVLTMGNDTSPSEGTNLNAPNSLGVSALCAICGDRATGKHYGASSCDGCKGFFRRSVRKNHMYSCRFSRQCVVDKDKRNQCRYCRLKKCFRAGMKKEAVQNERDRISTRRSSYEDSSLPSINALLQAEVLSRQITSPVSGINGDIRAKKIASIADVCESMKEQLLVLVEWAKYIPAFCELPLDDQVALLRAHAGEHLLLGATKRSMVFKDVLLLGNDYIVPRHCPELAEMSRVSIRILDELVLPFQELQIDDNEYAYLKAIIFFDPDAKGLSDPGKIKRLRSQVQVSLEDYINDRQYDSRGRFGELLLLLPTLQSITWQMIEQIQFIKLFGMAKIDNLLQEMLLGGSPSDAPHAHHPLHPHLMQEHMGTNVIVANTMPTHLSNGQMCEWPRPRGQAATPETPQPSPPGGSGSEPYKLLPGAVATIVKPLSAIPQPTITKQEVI

NC(=O)N(O)[C@@H]1C=C[C@H](Oc2cccc(Oc3ccc(F)cc3)c2)C1
active: [11] 20.6 µM | [12] 33 µM
not listed: [18] | [19] | [20]
inactive: all other assays above

CCCOc1sc(C(=O)N2CCC(c3cc(CN)ccc3F)CC2)c(C)c1Br
active: [11] 1.49 µM | [14] 9.59 µM | [15] 5.41 µM | [16] 7.38 µM | [17] 9.89 µM
not listed: [1] | [4] | [18] | [19] | [20]
inactive: all other assays above

Cc1cc(C)c(O)c(C)c1
active: [11] 27.7 µM | [12] 100 µM
not listed: [1] | [4] | [10] | [19] | [20]
inactive: all other assays above

CCCCC[C@H](O)CC(=O)CCc1ccc(O)c(OC)c1
active: [8] 152 µM | [11] 29.9 µM
inactive: [1] | [2] | [3] | [18] | [6] | [7] | [9] | [10] | [12] | [13]

O=C1OC2(c3ccccc31)c1cc(Br)c(O)c(Br)c1Oc1c2cc(Br)c(O)c1Br
active: [12] 66.2 µM
inactive: [2] | [3] | [5] | [18] | [6] | [7] | [8] | [9] | [10] | [11] | [12]

Cc1ccc(S(=O)(=O)O)c(C)c1
not listed: [3] | [14] | [15] | [16] | [17] | [18] | [19] | [20]
inactive: all other assays above

CCN(CC)CCNc1ccc(CNC=O)c2sc3ccc(OC)cc3c(=O)c12
active: [2] 1.85 µM | [3] 2.44 µM | [8] 1.04 µM | [9] 0.508 µM | [11] 0.0735 µM | [12] 0.842 µM | [13] 0.117 µM | [14] 31.2 µM | [15] 12.3 µM | [16] 26.8 µM | [17] 29.2 µM
inactive: [5] | [18] | [6] | [7]

CC(C)(C)c1ccc(O)c(C(C)(C)C)c1
active: [19] 9.6 µM | [14] 8.52 µM | [15] 9.34 µM | [16] 12.4 µM | [17] 12.1 µM
not listed: [2] | [4] | [6]
inactive: all other assays above

OCCC(F)(F)C(F)(F)C(F)(F)C(F)(F)C(F)(F)C(F)(F)C(F)(F)C(F)(F)F
active: [8] 242 µM | [20] 46 µM and 150 µM | [9] 150 µM | [10] 24.4 µM | [11] 24.6 µM and 37.3 µM | [12] 46.6 µM and 113 µM | [13] 150 µM | [14] 43.1 µM and 10.6 µM | [15] 19.5 µM and 16.5 µM | [16] 30 µM and 21.8 µM | [17] 46 µM and 14.9 µM
inactive: [1] | [5] | [18] | [6] | [7] | [8] | [9] | [10] | [13] | [14] | [15] | [16] | [17]

O=C(O)c1ccccc1C(c1ccc(O)cc1)c1ccc(O)cc1
not listed: [3] | [13] | [19] | [20]
inactive: all other assays above

CN(C)C=O
not listed: [2] | [5] | [19]
inactive: all other assays above

CCCCC(CC)COC(=O)CCCCC(=O)OCC(CC)CCCC (configuration not stated)
not listed: [1] | [4] | [6] | [18]
inactive: all other assays above

COCC(C)O (configuration not stated)
not listed: [3] | [4] | [5] | [19]
inactive: all other assays above

CCCOC(=O)c1ccc(O)cc1
inactive: [1] | [2] | [3] | [5] | [18] | [6] | [7] | [8] | [9] | [11] | [12] | [13] | [14] | [15] | [16] | [17]
active: [11] 77.7 µM | [12] 168 µM
